PubChem BioAssay AID1628 (Sanford-Burnham Center for Chemical Genomics, 2009)
The whole screen tested about 190,000 compounds, of which about 930 (0.49%) were called active.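 The calls were made as follows: active = z-score of insulin promoter reporter brightness in nuclei below -3 at 5 µM, with at least 500 cells counted; inconclusive = wells with under 500 cells, flagged as toxic or sparse; inactive = the rest.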 Some of the results follow. Measured potencies and affinities stand elsewhere.

Test: decrease of insulin promoter-GFP reporter – imaging, high-content screening, mouse beta cells (AID 1628)
Details: MIN6 insulin promoter GFP reporter, at 5 µM, hits give low values

z-score, inactive:
COc1cccc2c(=O)n(CC(=O)Nc3cccc(F)c3)ccc12 3.43
COc1ccc(-c2cc(C(F)(F)F)nc(SCC(=O)NCCN3CCOCC3)n2)cc1OC 0.28
COc1cc(C(c2sc3nc(C)nn3c2O)N2CC(C)CC(C)C2)cc(OC)c1OC (centres undefined) 0.98
COCCNC(=O)Cc1ccc(F)cc1 3.03
O=C(O)CCCCCCCCCCCc1ccccc1 0.16
Cc1ccc(C)c(Cn2c(C)nc3c(sc(=S)n3-c3ccccc3)c2=O)c1 2.17
CCc1cc2c(CN3CCN(CCO)CC3)cc(=O)oc2cc1O 3.59
COc1cccc2sc(NNC(=O)C3=COCCO3)nc12 5.68
CC(=O)n1c(C=Nc2ccccc2)c(O)c2ccccc21 3.61
CCOC(=O)C1C(=O)CC(C)(O)C(C(=O)OCC)C1c1ccccc1 (centres undefined) 0.91
COc1cc2c3nnc(-c4ccc(F)cc4)c-3cn(Cc3ccccc3F)c2cc1OC 6.27
COc1ccc2c(=O)c(-c3ccccc3)coc2c1 -0.45
C=CCN1C=CC(=CC=C(C#N)C#N)C=C1 3.27
CN1CCNC(=O)C1CC(=O)NCCC1=CCCCC1 (centres undefined) 3.77
COc1cc(/C=C(\C#N)c2nc3ccccc3o2)ccc1O 4.56
CC(=O)Nc1cccc(C(=O)/C=C/c2ccc(N(C)C)cc2)c1 12.5
COc1cc(S(=O)(=O)N2CCOCC2)ccc1NC(=O)COC(=O)C12CC3CC(CC(C3)C1)C2 3.88
CC(Sc1ccccc1)C(=O)NN=C1CCCCCC1 (centres undefined) 8.07
C(=N\c1nc2ccccc2[nH]1)/c1cccs1 -1.35
CCN1CCC2(CC1)N=C(c1ccc(F)cc1)C(=S)N2 4.47
COc1ccc(CN=Cc2[nH]c3ccc(Br)c(Cl)c3c2O)cc1 8.49
Nc1c(C(=O)N/N=C/c2cccnc2)oc2nc(-c3ccco3)cc(-c3ccco3)c12 5.39
COc1cc(C(C(=O)NC(C)(C)C)N(Cc2ccccc2)C(=O)c2cnccn2)cc(OC)c1OC (centres undefined) -0.06
CCOc1ccc(NC(=S)N2CCC(N(C)CC3CCCO3)CC2)cc1 (centres undefined) 3.59
CC(C)(C)C(=O)c1sc2nc(-c3cccs3)cc(C(F)(F)F)c2c1N 13.8
CN1CCS/C1=C/C=C1/SC(=S)N(Cc2ccccc2)C1=O 12.1
CCN(CCNC(=O)C1CCCN(S(=O)(=O)CC)C1)c1ccccc1 (centres undefined) 3.08
COc1cc([C@@H]2[C@H]3CNCC=C3C(C#N)=C(N)C2(C#N)C#N)ccc1OC(C)C 3.59
Cc1ccc(NC(=O)CCl)c(C)c1 3.51
O=C(CSc1ccc2nnc(CCNC(=O)c3ccccc3)n2n1)Nc1ccccc1 2.32
S=c1[nH]c2ccc(Cl)cc2[nH]1 1.33
c1cncc(-c2nn[nH]n2)c1 -1.32
CCOC(=O)N1CCN(S(=O)(=O)c2ccc3c(c2)oc(=O)n3C)CC1 3.1
CCOC(=O)N1CCN(C(=O)c2cc(S(=O)(=O)N3CCCC3)cn2C)CC1 3.05
CN1CC=C2C(C#N)=C(N)C(C#N)(C#N)C(c3cccc(Cl)c3Cl)C2C1 (centres undefined) 14.1
O=C(COc1ccc2ccccc2c1Br)Nc1ncn[nH]1 1.51
CN1CC=C2C(C#N)=C(N)C(C#N)(C#N)C(Cc3ccccc3)C2C1 (centres undefined) 3.5
CC(C)c1cccc(O)c(=O)c1 -0.46
O=C(Cc1nc(-c2ccc([N+](=O)[O-])cc2)cs1)Nc1ccccc1 8.58
CN1C2CCC1/C(=C/c1cccn1C)C(=O)/C2=C\c1cccn1C 3.1
CC(C)CN1C(=O)/C(=C/c2c(N3CCc4ccccc4C3)nc3ccccn3c2=O)SC1=S 16.9
N#C/C(=C\c1ccc(-c2ccc(C(=O)O)cc2)o1)c1nc2ccccc2[nH]1 6.2
CN(C)C(=O)C1C2NC(=S)N(c3cccc(Cl)c3)C1(C)Oc1ccc(Cl)cc12 (centres undefined) 3.51

z-score, active:
COc1cc(C2C(C#N)=C(C)NC3=C2C(=O)CC(C)(C)C3)ccc1O (centres undefined) -4.47
Cc1nc([N+](=O)[O-])c(N2CCN(Cc3ccccc3)CC2)n1Cc1ccccc1 -3.12
COC(=O)c1ccc(Cl)c(-c2ccc(/C=N/NC(=O)Nc3ccccc3)o2)c1 -3.3
O=C(NCCCN1CCN(Cc2ccccc2)CC1)C1CCN(c2nnc(-n3cccc3)s2)CC1 -4.79
CCCCn1c(SCc2ncc(-c3ccccc3)o2)nc2cc(S(N)(=O)=O)ccc21 -5.03
CCOc1cccc2cc(C(N)=O)c(=NCc3ccccc3)oc12 -3.34
CCc1ccc2[nH]c(=O)c(CN(Cc3nnnn3C3CCCC3)C3CCCCC3)cc2c1 -3.09
Cc1ccc(S(=O)(=O)CCC(=O)NCCN2C(=O)S/C(=C/c3ccc(F)cc3)C2=O)cc1 -5.68
Cc1nc2ccccn2c1C(=O)NCc1ccc2c(c1)OCO2 -5.57
Cc1ccc(-c2nnc(N3CCN(C(=O)c4ccco4)CC3)c3ccccc23)cc1 -4.39
Cc1ccc2[nH]c3c(N4CCCCCC4)ncnc3c2c1 -3.59
O=c1[nH]c(-c2ccccn2)nc2sc(-c3ccccc3)cc12 -6.56
O=C(CN1CCN(Cc2ccc3c(c2)OCO3)CC1)N1CCc2[nH]c3ccccc3c2C1 -4.04
CSc1ccc(NC(=O)Nc2cccn(Cc3ccccc3)c2=O)cc1 -5.72
CCC(=O)N1CCCc2cc(S(=O)(=O)N3CCN(c4ccccc4F)CC3)ccc21 -5.64
Cc1noc(C)c1COC(=O)c1ccc(S(=O)(=O)NCc2ccco2)cc1 -4.22
Cc1nc2ncnn2c(N2CCCC(C(=O)Nc3ccc4c(c3)CCC4)C2)c1C (centres undefined) -5.29
Cc1nc2ccccc2nc1N/N=C/c1ccc(O)cc1O -3.3
CCOc1cc(/C=N/NC(N)=O)cc(Br)c1OCc1ccccc1F -5.46
Cc1cc2c(=O)n(Cc3ccco3)c(SCC(=O)c3ccc(Cl)s3)nc2s1 -9.67
C=CCn1c(C)cc(C(=O)CSc2nnc(-c3cccc(S(=O)(=O)N(CC)CC)c3)o2)c1C -3.66
Cc1ccc(/C=N/Nc2ccc3ccccc3n2)o1 -3.22
O=c1cc(O)c2c(=O)n(-c3ccccc3)c3c(c2o1)CCCCCC3 -4.17
Cc1cccc(-c2nnc3sc(-c4ccccc4C)nn23)c1 -3.32
CCc1nc(Nc2ccc(N3CCN(C(C)=O)CC3)cc2)c2oc3ccccc3c2n1 -4.54
NC(=S)N/N=C/c1cccc(O)c1O -5.73
